Among all 370,000 compounds or so, about 6,800 (1.8%) were called active. The full list was thinned out, with actives kept by preference. Unmarked numbers belong to inactive results.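 The calls were made as follows: active = activation above a cutoff set at the mean of all screened compounds plus 3 SD (cut at about 10% in these data); inactive = the rest.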

The test has as its system Nuclear hormone receptor DAF-12 (Heterodera glycines), GAL4 fusion. Briefly: hgDAF-12 GAL4 fusion reporter activation – cell-based, luminescence, HEK293, UAS-luciferase, primary screen (AID 687014).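 Also: 0% = DMSO wells and 100% = sodium butyrate wells.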 The following applies: HEK293 GAL4-hgDAF12 UAS-luciferase reporter, agonist luminescence; at 6.8 µM; active compounds read high; normalized to butyrate control. A general note: In a reporter assay the amount or activity of a reporter protein is the signal.
`CCSc1ccccc1C(=O)NCc1ccc(OC)cc1`: the activation was -1.12%.

For the compound `CC(=O)Nc1nc2ncccn2c1-c1ccc(C(F)(F)F)cc1`, the activation was 0.34%. Consider `COc1ccc(C(=O)Nc2sc(C)c(C)c2CN2CCOCC2)cc1`, for which the activation is 11.8% (active). Consider `C#CCN([C@@H](C)C(=O)OCC)S(=O)(=O)c1ccc(Br)cc1F`, for which the activation is 3.49%. The figure for `COc1ccnc(NC(=S)N2CCN(c3ncc(C(F)(F)F)cc3Cl)CC2)c1` is 2.05%; for `CCN(C(=O)CSc1cccc[n+]1[O-])c1ccccc1` it is -0.46%. Then `COc1cccc(NC(=O)CSc2nccn(-c3ccc4c(c3)OCCO4)c2=O)c1`, with 0.16%; and `CS(=O)(=O)N1CCc2cc(C(=O)Nc3ccccc3)ccc21`, with 2.16%; and `COc1ccc(OC)c(CNC(=O)CCc2nc(-c3cccs3)no2)c1`, with -2.24%. As to `COc1ccc(C(=O)Nc2nncs2)c(OC)c1`, the activation is 10.4% (active).

Turning to `COc1ccc(OC)c(CNC(=O)c2cc(=O)[nH]c3ccc(S(=O)(=O)N4CCCC4)cc23)c1`, the activation is 5.76%. In the case of `Cc1cccc(NC(=O)Cc2ccc(Br)cc2)n1`, the activation is 3%. Consider `COc1ccc(Cc2nc3ccc(C(=O)NCC4CCOCC4)cc3o2)cc1OC`, for which the activation was 2.3%. As to `CCC(C)[C@@H](C(=O)OC)N(CCc1cn(Cc2ccccc2)nn1)S(=O)(=O)c1ccccc1Br` (stereo partly specified), the activation is -4.53%. Take `O=C(NCCC1=CCCCC1)c1ccc(-n2cncn2)cc1`: the activation is 11.6% (active).

With `COC(=O)C1=C(C)N(Cc2ccccc2C(F)(F)F)C(=NCC2CC2)NC1c1cccc(Cl)c1` (stereo unspecified), the activation is 4.82%. The figure for `CCOC(=O)[C@]12CCCC=C1N(Cc1ccc(OC)cc1)C(=O)[C@@H]2CC(=O)N1CCOCC1` is 0.99%; for `COc1ccc(-c2csc3nc(-c4ccccc4F)oc(=O)c23)cc1OC` it is -0.2%; for `CN(C(N)=NC(=O)/C=C/c1ccccc1)C(C#Cc1ccccc1)Cc1ccccc1` (stereo unspecified) it is 2.81%. For `Cc1ccccc1Nc1nc(N)nc(CSc2ccccc2)n1`, the activation was 16.4% (active). Then `COc1ccc(Sc2ccc(NC(=O)c3cccc(Cl)c3)cc2C#N)cc1`, with 0.58%.

As for `COc1ccc(OCc2cc(C(=O)NCC3(C)COC3)no2)c(Cl)c1`, the activation was 0.38%. For the compound `COC(=O)C1=C(C)N(Cc2ccc(C(F)(F)F)cc2)C(=NCc2ccccc2)NC1c1ccccc1C(F)(F)F` (stereo unspecified), the activation is 1.9%. With `COc1ccc(C(=O)COC(=O)CN2C(=O)C3CC=CCC3C2=O)c(OC)c1` (stereo unspecified), the activation was -0.12%. Then `CC(C)C(=O)Nc1oc(-c2ccccc2)cc1C#N`, with -0.28%.

In the case of `O=C(CCc1ccccc1F)N1CCN(c2ccccc2)CC1`, the activation was 0.77%. Consider `O=C(Cn1cnc([N+](=O)[O-])n1)NCCc1ccccc1`, for which the activation is 2.5%. Turning to `Fc1ccc2nc(COCc3nc4ccc(F)cc4[nH]3)[nH]c2c1`, the activation was 0.86%.

For `CC(NC(=O)Nc1cccc([N+](=O)[O-])c1)c1ccc2c(c1)OCO2` (stereo unspecified), the activation was -1.33%.

Take `CN(C)c1ccc(/C=C2\NC(=S)N(Cc3ccccc3)C2=O)cc1`: the activation was 2.67%. With `Cc1ccc(C)c(NC(=O)CCS(=O)(=O)c2ccccc2)c1`, the activation is -2.63%. As for `Cn1cnc(C(F)(F)F)c1-c1ccc([N+](=O)[O-])cc1`, the activation is 0.97%. For `Nc1nonc1-n1nnc(C(=O)N/N=C/c2ccc(Cl)cc2)c1-c1ccc2c(c1)OCO2`, the activation is -0.85%. Then `Cc1ccccc1Nc1nc(-c2cccnc2)cs1`, with 17.6% (active); and `Cc1cc(C)c(S(=O)(=O)N2CCC(C(=O)OCc3c(C)noc3C)CC2)c(C)c1`, with 1.53%. On to `Cc1cc(C(=O)CSc2nc(N)cc(=O)[nH]2)c(C)n1-c1cccc(F)c1`, for which the activation is -3.64%. Regarding `C=CCN(Cc1ccc2c(c1)OCO2)C(C#CC1CC1)C(C)(C)C` (stereo unspecified), the activation was 0.18%. The figure for `COc1ccc(C(=O)NCC[N+](C)(C)C)cc1` is -0.85%; for `Nc1nc2c(ncn2[C@@H]2O[C@H](C(=O)N[C@@H](Cc3ccccc3)C(=O)NCc3ccccc3)[C@@H](O)[C@H]2O)c(=O)[nH]1` it is -2.72%. On to `Cc1cc(C)c2nc(NC(=O)C3CCCO3)sc2c1` (stereo unspecified), for which the activation was 11.9% (active). Then `CCCNC(=O)c1cc2c(c(-c3cccc(-c4ccc(C#N)cc4)c3)n1)[C@@H](CCO)N(C(=O)CC)C2`, with -0.02%; and `O=C(CSC(=S)N1CCOCC1)c1ccccc1`, with 10.7% (active); and `Fc1cc(F)c2nc(N3CCOCC3)sc2c1`, with 11.6% (active).

With `COc1ccc(NC(=O)c2ccc(OC)cc2)cc1`, the activation is 14.9% (active). Regarding `O=C(CCc1c[nH]c2ccccc12)NCCOc1ccccc1`, the activation was 3.15%.

Regarding `Cc1ccc(C(=O)NC(=S)Nc2ccccc2C)cc1`, the activation was 12.1% (active). Then `Nn1c(SCC(=O)Nc2cccc3ccccc23)nnc1-c1cc(-c2ccc(F)cc2)n[nH]1`, with -2.56%; and `COC(=O)c1c(-c2ccc(OC)cc2)c2c(c3c4ccccc4n(S(=O)(=O)c4ccc(C)cc4)c13)C(=O)N(C)C2`, with -0.11%.

Consider `CCCCC(=O)N[C@@H]1CC[C@@]23CCCN2C(=O)CCC[C@H]3[C@H]1C`, for which the activation is 0.52%. With `CN1C(=O)c2cc(NS(C)(=O)=O)ccc2OC[C@@H]2O[C@@H](CC(=O)NCc3ccc(-c4ccccc4)cc3)CC[C@H]21`, the activation was -3.14%.

Take `Cc1ccc(N/C=C/C(=O)c2ccccc2)cc1C`: the activation is 19.8% (active). Regarding `O=C(Nc1ccon1)c1sc2ccccc2c1Cl`, the activation was 11.2% (active).

As to `FC(F)(F)Oc1ccc(-c2cn3cccnc3n2)cc1`, the activation is 9.13%. With `CC(C)(C)c1nnc(NC(=O)C2c3ccccc3Oc3ccccc32)s1`, the activation is 0.43%. For the compound `C/C(=N/NC(=S)Nc1ccccc1)c1ccc2c(c1)OCO2`, the activation was 10.2%.

Regarding `NC(=O)C1(Nc2ccc(-c3ccccc3)cc2)CCCC1`, the activation is 0.26%.

On to `Nc1nc2c(ncn2[C@@H]2O[C@H](C(=O)N[C@H](Cc3ccccc3)C(=O)NCC3CCCCC3)[C@@H](O)[C@H]2O)c(=O)[nH]1`, for which the activation is -0.41%. With `O=C(Nc1nnc(-c2ccc(Cl)cc2)o1)c1ccccc1Br`, the activation is 3.84%.

With `Cc1c(C(=O)Nc2ccccc2)sc2nc3n(c(=O)c12)CCCCC3`, the activation was 10.5% (active). Turning to `O=C(COc1cccc(F)c1)Oc1ccc(C(=O)c2ccccc2)cc1`, the activation is 3.93%.

Turning to `O=C(Nc1ccccc1)c1ccc2c(c1)OCCCO2`, the activation is 15.1% (active). For `CCOC(=O)N1CCN(C(=O)C[C@H]2C[C@@]3(C(=O)OC)C(=C[C@H](C4CCCC4)O[C@@H]3C)N(Cc3ccccc3)C2=O)CC1`, the activation was -1.3%.

For the compound `OCCN1CCN(c2ncnc3c2ncn3[C@H]2CN(Cc3ccco3)C[C@@H](CO)O2)CC1`, the activation is 0.95%. On to `COc1cccc(-c2nc3cc(C)ccc3o2)c1`, for which the activation was 17.6% (active).

With `COc1cccc(C(=O)Nc2ccc3nc4n(c(=O)c3c2)CCCCC4)c1`, the activation is 4.15%. On to `CCOC(=O)[C@]12CCCC=C1N(Cc1ccc(OC)cc1)C(=O)[C@@H]2CC(=O)NCc1cccs1`, for which the activation is -4.41%. Consider `COC(=O)[C@]12C[C@H](CC(=O)NCc3ccc(C)o3)C(=O)N(CCC3=CCCCC3)C1=C[C@H](C(C)(C)C)O[C@@H]2C`, for which the activation is 1.5%. Turning to `CCOC(=O)Cn1c2c(n(-c3ccc(F)cc3)c1=O)C=C(c1ccccc1)[C@@H](C)C(C(=O)N(C)C1CCCCC1)=C2`, the activation was -2.75%.

With `C[C@@H]1ON(C)[C@H]2C[C@H]3c4[nH]c5cccc(-c6ccc7c(c6)OCO7)c5c4CCN3C[C@@H]12`, the activation was -2.08%. Regarding `COc1cccc(CC(=O)N2CCN(C(=O)C(=O)c3cccc(C(F)(F)F)c3)CC2)c1`, the activation was -0.52%.

For `COc1ccccc1NC(=O)C(C)OC(=O)c1ccc(-n2cnnn2)cc1` (stereo unspecified), the activation was -3.02%. As to `COc1cc2c(cc1OC)/C(=C/C(=O)c1ccc(NC(C)=O)cc1)NCC2`, the activation is 0.96%. Turning to `CC(C)c1ccc(/C=C2\NC(=O)NC2=O)cc1`, the activation is 1.14%. For the compound `O=C(Nn1cnc2ccccc2c1=O)c1ccc([N+](=O)[O-])cc1Cl`, the activation is -0.41%. In the case of `Cc1cc(N)n2nc(-c3ccc(C(C)(C)C)cc3)cc2n1`, the activation was 20% (active). Turning to `Cc1ccc(-c2cn3cc(C)ccc3n2)cc1`, the activation was -15.8%.

Take `O=C1CN(C(=O)c2ccccc2F)C(c2ccc(F)cc2)c2cc(F)ccc2N1` (stereo unspecified): the activation is -3.72%. For the compound `Cc1cc(-c2ccccc2)n2nc(C)c(-c3ccccc3)c2n1`, the activation was 0.2%. With `CN(C(=O)CSc1nnc(Nc2ccccc2)s1)C1CCS(=O)(=O)C1` (stereo unspecified), the activation is 1.71%. On to `COc1ccc(S(=O)(=O)N2CCCC2CNC(=O)C(=O)NC2CC2)cc1` (stereo unspecified), for which the activation is 0.71%.

Consider `Cc1ccc(NC(=O)C2(N3CCC3=O)CCCCC2)cc1`, for which the activation was -1.36%. The figure for `Cc1cc2nc(SCCN3CCOCC3)[nH]c2cc1C` is 11.8% (active). Turning to `CNC(=S)N1N=C(c2ccccc2)CC1c1ccc(Br)cc1` (stereo unspecified), the activation is -1.01%.

On to `O=C(NCc1ccccc1)[C@H]1CCCN1C(=O)[C@@H]1CCCN1C(=O)c1ccc(Cl)cc1Cl`, for which the activation is 5.91%. As for `CCCCNC(=O)C[C@H]1C[C@@]2(C(=O)OC)C(=C[C@H](COCc3ccccc3)O[C@@H]2C)N(Cc2ccc(Cl)cc2Cl)C1=O`, the activation is 0.35%. As to `O=C(Cc1ccc(Cl)cc1)NC(=S)Nc1ccccc1O`, the activation is 3.46%.

Turning to `Brc1ccc2nc(N3CCCC3)sc2c1`, the activation was 14.3% (active). As for `C[C@@H]1CN([C@@H](C)CO)C(=O)c2cccc(NC(=O)Nc3cccc4ccccc34)c2O[C@H]1CN(C)S(=O)(=O)c1ccccc1F`, the activation was -4.71%.

In the case of `COC(=O)c1cc2c(c3c4cc(F)ccc4n(S(=O)(=O)c4ccccc4)c13)C(=O)N(Cc1ccccc1OC)C2`, the activation was 0.57%. For the compound `CC(=O)c1ccc(S(=O)(=O)NCC2CCN(C(=O)C(=O)c3cccs3)CC2)cc1`, the activation was -0.16%. Consider `CCCc1cc(=O)[nH]c2nnc(SCC(=O)Nc3nnc(SCC)s3)n12`, for which the activation was 1.68%.

For the origin of these results see PubChem BioAssay AID687014 (The Scripps Research Institute Molecular Screening Center, 2013).
